High-throughput results deposited in PubChem by National Center for Advancing Translational Sciences (NCATS).
Sampled rows, rich in hits. Any-hit rate of the full collection: about 9.8%.
ALDH1A1 block: qHTS Assay for Inhibitors of Aldehyde Dehydrogenase 1 (ALDH1A1); Aldehyde dehydrogenase 1A1 (Homo sapiens), P00352; Purified ALDH1A1, NADH fluorescence, propionaldehyde substrate; Potency, µM (highest dose often 75.3 µM), inactives show top-dose activity, negative = inhibition, usual class: inhibitors; 220,000 tested, 7.3% active;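 further: potency means the concentration at half of the fitted maximal effect; plate controls were no enzyme wells and a reference inhibitor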
Target sequence (P00352 whole entry, looked up): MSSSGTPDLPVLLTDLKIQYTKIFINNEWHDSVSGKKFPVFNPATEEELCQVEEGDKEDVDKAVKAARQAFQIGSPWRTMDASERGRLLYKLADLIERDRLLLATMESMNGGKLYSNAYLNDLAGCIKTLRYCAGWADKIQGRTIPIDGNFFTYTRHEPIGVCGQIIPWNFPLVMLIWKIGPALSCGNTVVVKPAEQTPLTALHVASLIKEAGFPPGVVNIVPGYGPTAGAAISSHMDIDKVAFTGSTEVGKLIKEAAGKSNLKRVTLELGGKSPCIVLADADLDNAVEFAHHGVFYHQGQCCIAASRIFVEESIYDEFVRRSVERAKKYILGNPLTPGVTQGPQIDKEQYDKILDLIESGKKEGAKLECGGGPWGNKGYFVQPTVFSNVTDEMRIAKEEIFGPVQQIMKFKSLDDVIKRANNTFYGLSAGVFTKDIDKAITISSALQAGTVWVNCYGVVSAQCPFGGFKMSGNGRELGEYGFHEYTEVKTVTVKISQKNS
HPGD inh: qHTS Assay for Inhibitors of HPGD (15-Hydroxyprostaglandin Dehydrogenase). 15-hydroxyprostaglandin dehydrogenase [NAD(+)] (Homo sapiens), P15428. purified HPGD, NADH fluorescence kinetic, PGE2 substrate. Potency, µM, without a hit: at the highest dose activity change, negative = inhibition, most hits filed as inhibitors. 150,000 tested, 4.3% active; further: potency means the concentration at half of the fitted maximal effect; on the % scale 0 is the no-effect control and ±100 the full control effect
Target sequence (P15428 whole entry, looked up): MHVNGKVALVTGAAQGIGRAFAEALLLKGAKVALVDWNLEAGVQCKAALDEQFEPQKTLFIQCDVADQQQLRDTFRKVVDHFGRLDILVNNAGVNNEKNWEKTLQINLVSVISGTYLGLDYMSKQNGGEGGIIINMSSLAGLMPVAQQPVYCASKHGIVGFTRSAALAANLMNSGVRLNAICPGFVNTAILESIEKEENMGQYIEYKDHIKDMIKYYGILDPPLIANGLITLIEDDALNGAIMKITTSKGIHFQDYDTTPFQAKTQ
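20 nM HPGD preincubated 15 min at room temperature with compound in 50 mM Tris-HCl pH 8, 0.01% Tween 20. Started with 1 mM NAD+ and 30 uM prostaglandin E2; NADH fluorescence (360/450 nm) read 5 times over 30-s intervals, last minus first.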
CBFb RUNX1 block: qHTS Assay for Compounds Blocking the Interaction Between CBF-beta and RUNX1 for the Treatment of Acute Myeloid Leukemia | Potency, µM (highest dose often 59.8 µM), inactives show top-dose activity, negative = inhibition, actives largely listed as inhibitors | 230,000 tested, under 10 active | Runt-related transcription factor 1 (Homo sapiens) + Core-binding factor subunit beta … | AlphaScreen CBFb-His/RUNX1-biotin binding, biochemical | AID 1477, 2009; active means well fitted curve in the direction sought with a large enough effect; inconclusive means small, poorly fitted or top-dose-only effect, or another doubt; inactive means no such curve, though single readings can be large; an effect the other way counts as inactive or inconclusive; further: % of control where 0% means no effect
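Inhibition was taken as any reduction in AlphaScreen signal from the CBF-beta–RUNX1 pair (His and biotin tags, 30 nM each), measured after compound (15 min) and bead (90 min) incubations at room temperature.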
JMJD2E inh: qHTS Assay for Inhibitors of Human Jumonji Domain Containing 2E (JMJD2E) | Lysine-specific demethylase 4E (Homo sapiens), B2RXH2 | JMJD2E catalytic domain, FDH-coupled NADH fluorescence (FDH is formaldehyde dehydrogenase) | Potency, µM (top dose mostly 57.1 µM), inactives show at the top dose activity change, negative = inhibition, usual class: inhibitors | 230,000 tested, 1.6% active;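 further: potency means the concentration at half of the fitted maximal effect; 0% = wells with enzyme and -100% = buffer wells without enzyme; nearly all actives have a fitted effect of over 50% in size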
HTT aggregate: qHTS Multiplex Assay to Identify Dual Action Probes in a Cell Model of Huntington: Aggregate Formation (GFP); PC12 HttQ103-GFP aggregates, Acumen cytometry, 40 h; Potency, µM (series often up to 46.1 µM), for inactives: at the top dose activity change, negative = inhibition, actives largely listed as inhibitors; 220,000 tested, 1.1% active; AID 1688, 2009; active means well fitted curve in the direction sought with a large enough effect; inconclusive means small, poorly fitted or top-dose-only effect, or another doubt; inactive means no such curve, though single readings can be large; an effect the other way counts as inactive or inconclusive; further: potency means the concentration at half of the fitted maximal effect; on the % scale 0 is the no-effect control and ±100 the full control effect; nearly all actives have a fitted effect of over 60% in size
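Read-out: GFP aggregate count by laser scanning cytometer (488 nm excitation, 500-530 nm emission, 1–25 µm objects >6 SD above background). Cells: PC12, inducible HTTex1-Q103-GFP, 100 nM tebufenozide; compounds titrated.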
HTT ATP protect: qHTS Multiplex Assay to Identify Dual Action Probes in a Cell Model of Huntington: Cytoprotection (ATP). PC12 HTT-Q103 induced, cytoprotection, ATP luminescence, 40 h. Potency, µM (highest dose often 56.4 µM), for inactives: cytoprotection (ATP increase), actives largely listed as activators. 230,000 tested, 0.14% active. AID 1471, 2008; active means well fitted curve in the direction sought with a large enough effect; inconclusive means small, poorly fitted or top-dose-only effect, or another doubt; inactive means no such curve, though single readings can be large; an effect the other way counts as inactive or inconclusive; further: potency means the concentration at half of the fitted maximal effect; % of control where 0% means no effect; nearly all actives have a fitted effect of over 45% in size
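PC12 cells stably carrying ecdysone-inducible Htt exon 1 (Q103)–GFP were induced with 100 nM tebufenozide (final) alongside library compounds in a dose series. Cytoprotection was scored as retained ATP by ATPlite luminescence.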
* marks the source's active call; other numbers are inactive results; ? = inconclusive; nt = not tested or not shown; [ ] = remark or other dose. Unless noted, the call rests on the fitted dose curve; in most records, active means well fitted inhibition curve with a large enough effect (not every such curve was filed as active); inconclusive means small, poorly fitted or top-dose-only effect, or another doubt; inactive means no such curve, though single readings can be large or run the other way.

SMILES	ALDH1A1 block	HPGD inh	CBFb RUNX1 block	JMJD2E inh	HTT aggregate	HTT ATP protect
CSc1sc(C(=O)NCC2CC2)c2c1S(=O)(=O)N(C)c1ccccc1-2	nt	nt	3%	2%	1%[9.22 µM]	-5%[10 µM]
CCCCc1cc2c(cn1)C(=O)C(C)(OC(C)=O)C(=O)C2 (stereo not given)	1.3µM*	-4%	-4%[13.1 µM]	-11%[11.4 µM]	nt	-25%[10 µM]
COc1cc(NC(=O)CN(C)Cc2cccc(F)c2)c(C)cc1[N+](=O)[O-]	11%	nt	3%	10%	16%	nt
COc1cc(NC(=O)Cn2ccsc2=N)c(C)cc1[N+](=O)[O-]	-9%	nt	9%	?	5%[9.22 µM]	-12%[10 µM]
COCCn1c(C)cc(/C=C2/SC(=O)N(C(C)C(=O)OC)C2=O)c1C (stereo not given)	nt	nt	-9%	2%	4%[9.22 µM]	-15%[10 µM]
COc1cc(SSc2cc(OC)cc([N+](=O)[O-])c2N)c(N)c([N+](=O)[O-])c1	nt	nt	-17%	2.5µM*	-20%[9.22 µM]	-4%[10 µM]
O=C1[C@H]2CCCC[C@H]2C(=O)N1CCCCN1CCN(c2nsc3ccccc23)CC1	nt	nt	nt	nt	6%	-56%
COc1ccccc1NC(C#N)c1ccccc1OCc1ccccc1 (stereo not given)	18µM*	-10%	1%	?	-14%	nt
CCn1c(=O)cc(OCC(=O)N2CCN(c3ccc(F)cc3)CC2)c2ccccc21	-12%	nt	-4%	-6%	?	-49%
COCCOC(=O)c1c(C)oc2ccc(OC(=O)c3ccc4c(c3)OCO4)cc12	13%	-13%	?	-2%	-9%	10%[10 µM]
Brc1ccc(-c2nc(N/N=C/c3cccnc3)c3ccccc3n2)cc1	?	?	20%	?	10µM*	-91%
O=C(Cn1cnc2c(oc3ccccc32)c1=O)N1CCCc2ccccc21	20µM*	-7%	7%	5%	20%	-24%[0.074 µM]
CSc1nc(-c2ccco2)nn1S(=O)(=O)c1ccc(C)cc1	?	?	-10%	?	16%	-18%[10 µM]
COc1ccc(C(=O)Nc2cc(Cl)ccc2C(=O)O)cc1	1%	nt	8%	-2%	-3%[9.22 µM]	-27%[10 µM]
O=C(NC(n1ccc(=O)[nH]c1=O)C(Cl)(Cl)Cl)C12CC3CC(CC(C3)C1)C2 (stereo not given)	nt	nt	18%	3%	0%[9.22 µM]	7%[10 µM]
COc1cccc(CN2CCN(Cc3cc(OC)c(OC)cc3[N+](=O)[O-])CC2)c1	25µM*	2%	-6%	?	12%	4%
O=C1C(NS(=O)(=O)c2cccs2)=C(N2CCN(c3ccccc3)CC2)C(=O)c2ccccc21	3.5µM*	-25%	-15%	-25%	14%	-4%
CN(C)S(=O)(=O)Oc1cccc(C(=O)Nc2cccc(Cl)c2)c1	0.79µM*	-22%	0%	1%	-25%	33%
O=C(CSc1cccs1)Nc1cccc2ccccc12	28%	-8%	1%	8%	5%	-17%[10 µM]
COc1ccc(NC(=O)N/C=C/c2ccc(Cl)cc2)cc1	?	nt	6%	-3%	-6%[9.22 µM]	12%
Clc1ccc(-n2cccc2CN2CCc3c([nH]c4ccccc34)C2c2ccccn2)nc1 (stereo not given)	14µM*	nt	-29%	?	5%	-35%
CC(C)(C)C(=O)Nc1cccc(-c2cc(-c3c(Cl)cccc3Cl)no2)c1	-10%	nt	-2%	-4%	3%[9.22 µM]	2%[10 µM]
O=C(NNC(=S)Nc1cccc(C(F)(F)F)c1)c1ccccc1Cl	8.9µM*	-20%	-1%	-13%	?	17%[10 µM]
CC1C(c2ccccc2)N(C)C(c2ccccc2)CC1(O)c1ccccc1 (stereo not given)	2%	-20%	4%	2%	?	-4%
O=C1c2cccc(OCc3ccc(F)cc3)c2CCN1Cc1ccc(F)cc1	17%	-18%	16%	-2%	20µM*	30%[10 µM]
SMILES	ALDH1A1 block	HPGD inh	CBFb RUNX1 block	JMJD2E inh	HTT aggregate	HTT ATP protect
CCC/C=N/NC(=O)c1cccc(Br)c1	25µM*	nt	-5%	37%	11%	-29%
CC(=O)Nc1ccc(C(=O)Cn2nnc3ccccc3c2=O)cc1	8.9µM*	-8%	4%	0%	16%	-28%[10 µM]
COC(=O)/C(=C\c1ccc(O)cc1)c1nc2ccccc2[nH]1	12µM*	nt	-20%	?	9%	18%
Cc1ccnc(SCCn2c(N3CCOCC3)nc3c2c(=O)n(C)c(=O)n3C)n1	nt	nt	nt	nt	nt	-10%[0.074 µM]
O=C(O)CSC(C(=O)Nc1ccc(Br)cc1)c1ccccc1 (stereo not given)	?	nt	-4%	-29%	6%[9.22 µM]	-32%
CCc1nc2ccc(F)cc2c(C(=O)NC2CCCCC2C)c1C (stereo not given)	-2%	-8%	10%	-10%	-6%	-10%[10 µM]
CCCCN(C)c1c(N2CCC(C(=O)OCC)CC2)c(=O)c1=O	nt	nt	9%	-27%	5%[9.22 µM]	1%[10 µM]
CCSc1oc(-c2ccco2)nc1S(=O)(=O)c1ccccc1	?	-21%	7%	-7%	-1%	-7%[10 µM]
CCOC(=O)c1cc(CC)sc1/N=C/C1C(=O)CC(C)(C)CC1=O	11µM*	-4%	-2%	-7%	31%	-24%[10 µM]
COCc1nnc(NS(=O)(=O)c2ccc(C)cc2)s1	5%	4%	2%	0%	14%	10%
CC(C)OCCCNC(=S)Nc1ccc(S(N)(=O)=O)cc1	1%	7.9µM*	-4%	-1%	8%	nt
Cc1cc(C(=O)CSc2nnnn2-c2ccc(O)cc2)c(C)n1Cc1ccc2c(c1)OCO2	-4%	-4%	-23%	-5%	?	-69%
CCOC(=O)C1=C(C)c2ccccc2N(C(=O)OC)C1(C)C(=O)OCC (stereo not given)	32µM*	?	-7%[89.1 µM]	nt	nt	-23%
O=C(O)c1cc(O)c2c(c1)C(=O)c1cc(O)cc(O)c1C2=O	25µM*	14µM*	?	-19%	-3%[9.22 µM]	-22%[10 µM]
O=C(NNC(=O)c1ccccc1[N+](=O)[O-])c1ccccc1[N+](=O)[O-]	22µM*	nt	-5%	-9%	16%	-20%
ClCc1csc(-c2ccc(Cl)cc2)n1	-9%	-5%	8%	-28%	-3%	nt
Cc1nnc(SCC(=O)c2ccc([N+](=O)[O-])cc2)s1	?	nt	2%	3%	-6%	27%[10 µM]
N#CC1=C2SCN(Cc3ccco3)CN2C(=O)CC1c1c(F)cccc1Cl (stereo not given)	8.9µM*	18µM*	-2%	?	-2%	-11%
